From ChEMBL document CHEMBL3988442, “University of Dundee, Small-Polar-MMV Screening Library” (2021)
For some assays here: Results with a measured potency or affinity are listed apart.

Experiments:
Design in all cases: scale not given: direction of the effect not stated beside the values
[1] = target: Protein translocase subunit SecA (Escherichia coli (strain K12)) (UniProt P10408); assay: Assay to Identify E. coli SecA ATPase Inhibitors; type: functional; details: 30 µM
[2] = target: T1, Ubiquitin-activating enzyme e1, putative (Leishmania donovani (strain BPK282A1)) (UniProt E9BSI1); assay: Leishmania donovani Ubiquitin Activating Enzyme (LdE1); type: functional; details: 30 µM
T1 sequence (whole entry): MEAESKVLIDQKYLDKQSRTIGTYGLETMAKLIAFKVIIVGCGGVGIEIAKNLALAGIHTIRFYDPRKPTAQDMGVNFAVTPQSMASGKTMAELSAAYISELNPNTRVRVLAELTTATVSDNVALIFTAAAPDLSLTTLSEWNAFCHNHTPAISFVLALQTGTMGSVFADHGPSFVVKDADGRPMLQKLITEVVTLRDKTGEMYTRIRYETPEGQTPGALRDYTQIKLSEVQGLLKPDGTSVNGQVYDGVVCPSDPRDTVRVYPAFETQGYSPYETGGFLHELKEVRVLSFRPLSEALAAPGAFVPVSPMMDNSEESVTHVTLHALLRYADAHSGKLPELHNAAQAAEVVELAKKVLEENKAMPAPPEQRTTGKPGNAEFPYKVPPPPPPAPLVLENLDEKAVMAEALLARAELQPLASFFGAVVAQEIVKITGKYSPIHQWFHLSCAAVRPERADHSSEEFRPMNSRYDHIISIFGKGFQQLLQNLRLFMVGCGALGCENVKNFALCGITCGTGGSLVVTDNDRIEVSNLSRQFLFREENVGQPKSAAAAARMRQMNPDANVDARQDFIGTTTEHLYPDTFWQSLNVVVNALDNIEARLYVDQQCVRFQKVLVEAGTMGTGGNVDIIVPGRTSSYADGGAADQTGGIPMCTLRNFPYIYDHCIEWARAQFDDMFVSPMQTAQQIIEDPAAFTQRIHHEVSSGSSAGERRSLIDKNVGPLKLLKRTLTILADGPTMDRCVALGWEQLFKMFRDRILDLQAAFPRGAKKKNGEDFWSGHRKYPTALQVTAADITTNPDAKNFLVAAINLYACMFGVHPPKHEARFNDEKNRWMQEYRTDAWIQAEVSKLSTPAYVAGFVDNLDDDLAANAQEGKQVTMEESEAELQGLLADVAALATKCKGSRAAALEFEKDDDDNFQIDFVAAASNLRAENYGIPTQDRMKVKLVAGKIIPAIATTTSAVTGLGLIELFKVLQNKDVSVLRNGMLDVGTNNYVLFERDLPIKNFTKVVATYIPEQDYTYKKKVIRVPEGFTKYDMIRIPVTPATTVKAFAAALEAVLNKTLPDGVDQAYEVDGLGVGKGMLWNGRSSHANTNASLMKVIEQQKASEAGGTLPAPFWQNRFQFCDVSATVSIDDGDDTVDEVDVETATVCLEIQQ

[3] = target: AMP-activated protein kinase, AMPK (Homo sapiens) (UniProt P54646+O43741+P54619+Q9UGJ0+Q9Y478+Q13131+Q9UGI9); assay: AMP-dependent Kinase enzyme assay. An in vitro enzyme assay that detects ADP turnover that is directly proportional to AMPK activity. This uses naive AMPK that is activated during the assay with MK-8722; type: functional; details: 30 µM
[4] = target: Sialic acid-binding Ig-like lectin 9 (Homo sapiens) (UniProt Q9Y336); assay: Hs-Siglec9 ALPHAscreen SOP 20170721; details: 10 µM
Sequence of Sialic acid-binding Ig-like lectin 9 (Homo sapiens) (Q9Y336 whole entry): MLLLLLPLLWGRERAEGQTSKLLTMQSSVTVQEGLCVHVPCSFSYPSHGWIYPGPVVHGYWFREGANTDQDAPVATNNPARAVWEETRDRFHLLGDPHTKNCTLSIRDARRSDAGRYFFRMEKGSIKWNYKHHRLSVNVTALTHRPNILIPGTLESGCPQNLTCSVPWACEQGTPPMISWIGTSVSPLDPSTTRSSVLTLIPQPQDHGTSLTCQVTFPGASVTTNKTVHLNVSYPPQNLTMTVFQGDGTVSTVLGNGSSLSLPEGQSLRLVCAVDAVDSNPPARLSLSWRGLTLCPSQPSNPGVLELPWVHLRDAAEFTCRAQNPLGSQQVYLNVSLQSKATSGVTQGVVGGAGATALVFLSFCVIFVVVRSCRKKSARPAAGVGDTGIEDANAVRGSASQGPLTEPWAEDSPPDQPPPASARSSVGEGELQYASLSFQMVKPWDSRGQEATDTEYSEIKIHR

Trypanosoma cruzi = assay: Trypanosoma cruzi phosphomannomutase and mannose-1-phosphate guanylyltransferase assay; type: functional; details: 10 µM
[5] = target: T2, Arginase-2, mitochondrial (Homo sapiens) (UniProt P78540); assay: in vitro enzyme assay to detect the production of urea directly proportional to the activity of Arginase II; type: functional; details: 33.3 µM; also: in the data most compounds retested in dose-response had high values
T2 sequence (whole entry): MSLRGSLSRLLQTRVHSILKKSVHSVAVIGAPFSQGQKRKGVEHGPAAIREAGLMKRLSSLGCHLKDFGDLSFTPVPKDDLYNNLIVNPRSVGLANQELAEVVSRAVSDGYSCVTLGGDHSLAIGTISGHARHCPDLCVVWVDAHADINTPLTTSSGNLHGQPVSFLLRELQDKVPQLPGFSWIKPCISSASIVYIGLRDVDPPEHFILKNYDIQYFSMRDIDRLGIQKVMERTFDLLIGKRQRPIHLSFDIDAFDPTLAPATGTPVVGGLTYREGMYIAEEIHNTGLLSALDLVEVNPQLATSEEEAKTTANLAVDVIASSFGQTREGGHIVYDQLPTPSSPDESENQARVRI

[6] = target: T3, Proteasome subunit beta (Trypanosoma cruzi) (UniProt O96673); assay: Trypanosoma cruzi proteasome chymotrypsin-like activity (TcProtChymo) assay.; also: in the data most compounds retested in dose-response had high values; type: functional; details: 9.37 µM
T3 sequence (whole entry): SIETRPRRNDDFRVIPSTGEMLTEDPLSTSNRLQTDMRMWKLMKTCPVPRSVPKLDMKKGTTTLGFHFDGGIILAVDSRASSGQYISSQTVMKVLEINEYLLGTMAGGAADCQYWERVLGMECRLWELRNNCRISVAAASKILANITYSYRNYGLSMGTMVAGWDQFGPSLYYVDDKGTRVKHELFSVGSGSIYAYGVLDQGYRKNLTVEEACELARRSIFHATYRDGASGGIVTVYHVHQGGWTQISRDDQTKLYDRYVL

Homo sapiens = species on record: Homo sapiens; assay: To identify inhibition of the IFN signalling (Jak-Stat) pathway via expression of an eGFP reporter gene under the control of an IFN-stimulated response element (ISRE) containing MxA promoter.; type: functional; details: 30 µM
[7] = target: T4, Tyrosyl-tRNA synthetase, putative (Trypanosoma cruzi (strain CL Brener)) (UniProt Q4DSP6); assay: Trypanosoma cruzi tyrosyl tRNA synthetase (TcYRS) _High Tyrosine SOP; type: functional; details: 30 µM; also: in the data most compounds retested in dose-response had high values
T4 sequence (whole entry): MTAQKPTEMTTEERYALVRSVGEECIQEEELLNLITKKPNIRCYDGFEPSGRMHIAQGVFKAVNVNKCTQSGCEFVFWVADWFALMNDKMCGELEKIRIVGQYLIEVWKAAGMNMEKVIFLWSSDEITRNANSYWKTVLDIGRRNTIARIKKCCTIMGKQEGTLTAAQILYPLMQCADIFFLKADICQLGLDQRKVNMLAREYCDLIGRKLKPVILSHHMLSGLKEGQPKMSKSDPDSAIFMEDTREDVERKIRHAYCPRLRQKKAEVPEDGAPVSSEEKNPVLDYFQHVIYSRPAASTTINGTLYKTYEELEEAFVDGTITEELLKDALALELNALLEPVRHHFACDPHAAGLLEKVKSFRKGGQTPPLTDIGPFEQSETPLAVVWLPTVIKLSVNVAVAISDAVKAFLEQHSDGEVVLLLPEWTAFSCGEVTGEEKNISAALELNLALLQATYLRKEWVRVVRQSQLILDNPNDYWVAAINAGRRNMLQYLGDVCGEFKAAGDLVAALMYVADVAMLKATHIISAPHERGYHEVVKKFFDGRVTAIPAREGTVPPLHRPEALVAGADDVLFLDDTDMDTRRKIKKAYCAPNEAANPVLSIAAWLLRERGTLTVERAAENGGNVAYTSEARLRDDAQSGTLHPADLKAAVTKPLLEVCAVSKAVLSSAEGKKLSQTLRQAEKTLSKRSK

[8] = target: T4, Tyrosyl-tRNA synthetase, putative (Trypanosoma cruzi (strain CL Brener)); assay: Trypanosoma cruzi tyrosyl tRNA synthetase (TcYRS) SOP; type: functional; details: 30 µM
[9] = target: Chromo domain-containing protein 1 (Saccharomyces cerevisiae (strain ATCC 204508 / S288c) (Baker's yeast)) (UniProt P32657); assay: ScCHD-1 Enzyme Inhibition Assay; type: functional; details: 30 µM; also: in the data most compounds retested in dose-response had high values
Sequence of Chromo domain-containing protein 1 (Saccharomyces cerevisiae (strain ATCC 204508 / S288c) (Baker's yeast)) (P32657 whole entry, the tested form may be a part): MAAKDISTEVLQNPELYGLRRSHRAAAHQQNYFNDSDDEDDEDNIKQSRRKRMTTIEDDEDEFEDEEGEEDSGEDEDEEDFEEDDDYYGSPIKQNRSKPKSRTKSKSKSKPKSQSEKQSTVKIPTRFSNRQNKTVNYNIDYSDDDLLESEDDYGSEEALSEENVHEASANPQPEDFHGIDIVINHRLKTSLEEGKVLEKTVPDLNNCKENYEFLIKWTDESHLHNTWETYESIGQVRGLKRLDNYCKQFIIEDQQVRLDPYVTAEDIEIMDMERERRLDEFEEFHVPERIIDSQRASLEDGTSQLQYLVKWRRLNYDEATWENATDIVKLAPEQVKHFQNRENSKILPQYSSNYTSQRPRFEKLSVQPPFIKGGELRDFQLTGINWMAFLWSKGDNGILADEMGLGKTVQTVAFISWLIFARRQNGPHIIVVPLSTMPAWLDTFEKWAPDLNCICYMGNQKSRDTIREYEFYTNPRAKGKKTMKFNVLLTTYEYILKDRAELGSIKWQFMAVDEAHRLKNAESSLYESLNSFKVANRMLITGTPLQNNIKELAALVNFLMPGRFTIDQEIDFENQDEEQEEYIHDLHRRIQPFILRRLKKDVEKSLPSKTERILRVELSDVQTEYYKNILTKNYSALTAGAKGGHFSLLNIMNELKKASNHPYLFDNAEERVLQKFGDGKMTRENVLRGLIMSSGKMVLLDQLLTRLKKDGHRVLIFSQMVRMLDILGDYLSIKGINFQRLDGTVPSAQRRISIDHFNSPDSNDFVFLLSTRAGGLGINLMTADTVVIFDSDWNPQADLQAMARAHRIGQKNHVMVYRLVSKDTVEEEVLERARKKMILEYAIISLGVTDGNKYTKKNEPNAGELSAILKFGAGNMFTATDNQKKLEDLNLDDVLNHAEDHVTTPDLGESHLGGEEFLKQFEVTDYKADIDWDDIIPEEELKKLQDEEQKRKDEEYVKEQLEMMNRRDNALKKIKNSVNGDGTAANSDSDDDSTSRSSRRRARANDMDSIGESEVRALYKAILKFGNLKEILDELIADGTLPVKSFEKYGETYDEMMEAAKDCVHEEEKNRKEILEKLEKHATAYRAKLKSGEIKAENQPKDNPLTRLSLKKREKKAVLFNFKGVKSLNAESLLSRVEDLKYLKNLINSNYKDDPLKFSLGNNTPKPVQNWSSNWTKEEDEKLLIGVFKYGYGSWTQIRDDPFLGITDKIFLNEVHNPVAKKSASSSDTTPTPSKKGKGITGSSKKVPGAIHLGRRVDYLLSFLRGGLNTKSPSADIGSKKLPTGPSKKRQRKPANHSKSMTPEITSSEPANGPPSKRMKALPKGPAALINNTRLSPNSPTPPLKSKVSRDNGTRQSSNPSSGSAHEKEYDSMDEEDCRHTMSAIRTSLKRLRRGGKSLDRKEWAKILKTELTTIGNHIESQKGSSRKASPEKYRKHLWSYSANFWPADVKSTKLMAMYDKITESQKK

Sequence of Protein translocase subunit SecA (Escherichia coli (strain K12)) (P10408 whole entry): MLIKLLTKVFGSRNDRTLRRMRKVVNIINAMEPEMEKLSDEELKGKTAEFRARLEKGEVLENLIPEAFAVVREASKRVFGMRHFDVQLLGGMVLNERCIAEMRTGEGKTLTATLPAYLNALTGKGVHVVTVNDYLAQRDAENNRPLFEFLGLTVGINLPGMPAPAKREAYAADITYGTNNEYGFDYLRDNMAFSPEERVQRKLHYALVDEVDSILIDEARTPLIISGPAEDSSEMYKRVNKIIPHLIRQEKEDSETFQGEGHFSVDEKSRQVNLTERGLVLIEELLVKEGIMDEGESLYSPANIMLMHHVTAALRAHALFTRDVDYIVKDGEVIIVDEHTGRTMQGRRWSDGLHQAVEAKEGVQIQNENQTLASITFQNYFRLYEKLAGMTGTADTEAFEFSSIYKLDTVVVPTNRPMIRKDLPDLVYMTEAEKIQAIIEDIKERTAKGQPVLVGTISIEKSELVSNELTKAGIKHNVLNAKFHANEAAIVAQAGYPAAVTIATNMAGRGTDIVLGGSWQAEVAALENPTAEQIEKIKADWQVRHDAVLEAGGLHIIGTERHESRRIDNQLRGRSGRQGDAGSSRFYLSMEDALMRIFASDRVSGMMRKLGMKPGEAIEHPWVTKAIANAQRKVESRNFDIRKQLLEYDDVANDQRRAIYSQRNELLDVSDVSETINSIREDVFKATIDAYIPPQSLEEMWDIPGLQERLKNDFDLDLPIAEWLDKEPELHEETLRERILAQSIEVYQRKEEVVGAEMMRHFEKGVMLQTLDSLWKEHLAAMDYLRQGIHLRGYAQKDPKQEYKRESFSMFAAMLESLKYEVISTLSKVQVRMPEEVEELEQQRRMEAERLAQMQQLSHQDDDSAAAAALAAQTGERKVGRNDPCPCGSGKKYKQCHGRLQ

SMILES | Percent Effect [1] [%] | Percent Effect [2] [%] | Percent Effect [3] [%] | Percent Effect [4] [%] | Percent Effect (Trypanosoma cruzi) [%] | Percent Effect [5] [%] | Percent Effect [6] [%] | Percent Effect (Homo sapiens) [%] | Percent Effect [7] [%] | Percent Effect [8] [%] | Percent Effect [9] [%]
CC(C)n1cc(CN2CCCN(C(=O)c3ccc[nH]3)CC2)cn1 | -1.88 | 13.5 | -0.748 | -5.21 | 2.73 | 15.8 | 20.2 | -10.5 | 12.9 | 13.4 | -0.327
CN(C)c1cc2c(nn1)CCN(C(=O)C1Cc3ccccc3S1)C2 (configuration not stated) | -3.54 | 10.1 | -4.45 | 16 | 5.76 | 1.14 | 8.27 | -10.7 | 7.39 | 11.4 | 9.74
CNc1nc2c(s1)C(c1cccc(F)c1F)CC(=O)N2 (configuration not stated) | -2.38 | 13.2 | -61.3 | -2.61 | 0.876 | 4.73 | 18.9 | 7.67 | -11.7 | -13 | -8.74
Cc1nn(C)c(N(C)C)c1CNCc1cccnc1 | -5.22 | -2.7 | -6.42 | -9.25 | -5.38 | -1.74 | 12.4 | -10.3 | -4.3 | -6.17 | -0.598
Cc1cc(C[S+]([O-])CC(=O)NCc2cccs2)no1 (configuration not stated) | -6.18 | 10.4 | 3.08 | 10.1 | 1.87 | -6.05 | 1.01 | 5.94 | 8.74 | 19.5 | -5.87
CN(CC(N)=O)S(=O)(=O)c1ccc(F)cc1Cl | -4.21 | -5.48 | 0.145 | 5.52 | -0.794 | 0.399 | 6.59 | 16.6 | 13.5 | 21 | -3.16
CC(NC(=O)c1cc(-c2cccc(Cl)c2)no1)C(=O)N1CCCC1 (configuration not stated) | -2.69 | 0 | 16.6 | -3.21 | -5.16 | -2.37 | 7.19 | -1.32 | 2.13 | 0 | -4.18
CCN1CCN(c2nc(C(C)C)nc3c(C)nn(CC)c23)CC1 | -8.3 | 0 | -2.21 | 5.36 | -1.28 | -5.52 | -0.832 | 1.81 | -2.15 | -48.1 | -0.207
CN1CCCc2cc(CNC(=O)c3ccc(NC4CC4)nc3)ccc21 | -1.41 | 6.33 | 52 | 6.12 | -0.923 | 2.8 | 0.515 | -2.19 | 6.25 | 10.1 | -6.23
CCCN1CCC(N(Cc2ncc(C)o2)C(C)=O)C1 (configuration not stated) | -6.17 | 0 | -14.9 | 26.2 | 2.05 | -0.744 | 22.6 | 1.11 | 3.23 | 1.24 | -1.33
CC(C)(C)SCCCC(=O)N1CCC(Nc2cccnn2)CC1 | -1.17 | -2.7 | -6.83 | 13.1 | 0.283 | -1.6 | -1.98 | 8.77 | 4.43 | 6.17 | 0.803
O=c1nc(CNc2ccccc2)[nH]n1Cc1ccccc1 | -3.5 | 7.89 | 10.7 | 0.216 | -4.58 | -1.18 | 19.5 | 3.25 | 9.57 | 13 | -4.75
Cc1cccc(OCCC(=O)N(C)CCC#N)c1C | -4.33 | 2.63 | 12.1 | 7.74 | -5.16 | -5.92 | 23.1 | 9.14 | 4.25 | 10.4 | -5.59
O=C([C@@H]1COC[C@H]2CN(C3CCOCC3)C[C@H]21)N1CCCCO1 | 0.287 | 13.3 | -0.78 | -8.11 | 0.386 | -46.4 | 6.67 | 7.44 | 2.08 | 20 | -6.62
O=C(Cn1nc(-c2cccs2)ccc1=O)N1CCCCCC1 | -3.74 | -1.33 | 5.86 | 8.95 | 1.77 | -10.4 | 7.21 | 9 | 1.06 | 7.69 | -3.49
Cc1nc(C2CCCN2CC(=O)N(Cc2ccsc2)C2CC2)no1 (configuration not stated) | -3.4 | -8.11 | -3.86 | 2.75 | 5.48 | -4.99 | 10.6 | 25.6 | 14.8 | 18.3 | -5.35
CN(C)CCN(Cc1ccc(Cl)cc1)C(=O)c1cc[nH]n1 | -2.91 | 20.8 | 3.16 | 18.6 | 2.23 | 3.53 | 17.9 | 3.16 | 7.37 | 17.9 | -5.67
CC(CNC(=O)Nc1cn[nH]c1)N1CCc2ccccc2C1 (configuration not stated) | -4.87 | 15.6 | -4.05 | -3.09 | -1.67 | 0.632 | 14.2 | 12.5 | 9.52 | 21.2 | -18
CCC1(CC)Cc2ccccc2-c2nc(CN(C)C)nc(O)c21 | -3.62 | 10.5 | 5 | 4.55 | 0.292 | -5.92 | 12.8 | 14.4 | 5.32 | 10.4 | -3.79
O=C(CC1CC1)N1CC[C@H]2[C@@H]1CCC(=O)N2c1cccnc1 | 3.01 | 10.8 | 7.09 | -6.56 | -4.79 | 4.14 | 22.9 | 2.55 | 1.08 | 12.8 | -1.6
Cc1cccc(CN(Cc2ccc(C)o2)C2CC(C)(C)NC(C)(C)C2)n1 | -4.93 | 9.46 | 9.39 | -2.48 | -6.13 | -3.48 | 10.8 | 1.42 | 3.23 | 3.9 | -0.669
CCc1noc(C(C)N2CCC(C(=O)Nc3cnn(CC)c3)CC2)n1 (configuration not stated) | -1.91 | 1.27 | 3.92 | -3.56 | 1.54 | 2.37 | 7.72 | 8.57 | -4.17 | -10.1 | -28.9
